# Laboratory results published in PubChem BioAssay AID1030 (National Center for Advancing Translational Sciences (NCATS), 2008).
# Values joined by “and” are separate entries in the source; they are usually repeats but may differ in a detail not shown here. Identical values can stand only once. In all, about 220,000 compounds went through this assay and about 16,000 (7.3%) were called active. About 25% were inconclusive and are not listed. Calls follow the shape of the dose curve; as a rule, active = well fitted inhibition curve with a large enough effect (not every such curve was filed as active); inconclusive = small, poorly fitted or top-dose-only effect, or another doubt; inactive = no such curve, though single readings can be large or run the other way. For the sample, actives were picked, then their nearest neighbours and some compounds at random. The source holds several records for some structures; these can differ, active in one and inactive in another.
# Biological target: Aldehyde dehydrogenase 1A1 (Homo sapiens) (UniProt P00352)
# Test: qHTS Assay for Inhibitors of Aldehyde Dehydrogenase 1 (ALDH1A1);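 as to activity, negative = inhibition: plate controls were no enzyme wells and a reference inhibitor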
# Conditions: Purified ALDH1A1, NADH fluorescence, propionaldehyde substrate; series mostly up to 75.3 µM; activity, negative = inhibition: at the top concentration
# Potency is read from the fitted curve at half-maximal effect.
# Aldehyde dehydrogenase 1A1 (Homo sapiens), sequence (P00352 whole entry, looked up): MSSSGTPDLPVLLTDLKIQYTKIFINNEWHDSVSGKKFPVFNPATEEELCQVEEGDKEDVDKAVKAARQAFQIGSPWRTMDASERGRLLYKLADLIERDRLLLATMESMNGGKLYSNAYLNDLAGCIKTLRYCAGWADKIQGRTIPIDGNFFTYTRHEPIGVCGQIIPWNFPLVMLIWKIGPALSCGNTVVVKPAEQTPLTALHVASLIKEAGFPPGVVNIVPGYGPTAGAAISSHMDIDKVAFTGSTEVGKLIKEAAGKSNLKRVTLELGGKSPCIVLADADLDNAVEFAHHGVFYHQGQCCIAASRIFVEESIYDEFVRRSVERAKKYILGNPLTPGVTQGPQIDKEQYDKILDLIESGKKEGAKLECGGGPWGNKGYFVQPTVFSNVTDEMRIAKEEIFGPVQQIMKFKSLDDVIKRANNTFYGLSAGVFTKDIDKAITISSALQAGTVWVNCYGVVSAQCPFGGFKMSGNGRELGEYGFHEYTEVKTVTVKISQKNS
Compound,"activity, negative = inhibition",Potency
Fc1ccccc1COc1ccccc1CNCc1ccncc1,8.32% (inactive),–
CCOC(=O)c1ccc(N2C(=O)CC(N3CC(C)OC(C)C3)C2=O)cc1 (configuration not stated),–,7.94 µM (active)
Cc1[nH]c2c(C(=O)N3CCCC(CCC(=O)NCc4ccccc4F)C3)cccc2c1C (configuration not stated),-12.1% (inactive),–
CN(C)c1ccc(C2Nc3ccccc3C(=O)N2NS(=O)(=O)c2ccccc2)cc1 (configuration not stated),–,25.1 µM (active)
CCC(c1nnnn1Cc1ccco1)N(CCc1ccccc1)Cc1cc2ccc(OC)cc2[nH]c1=O (configuration not stated),–,10 µM (active)
Cc1ccc(C(=O)CSc2nc3ccccc3c(=O)n2N)o1,–,28.2 µM (active)
O=C(CN1CCSCC1)N/N=C/c1ccc(F)cc1F,–,31.6 µM (active)
CCOc1cccc(-c2nn3c(-c4ccccn4)nnc3s2)c1,3.69% (inactive),–
Cc1ccsc1C1C(C#N)=C(N)OC2=C1C(=O)CC(C)C2 (configuration not stated),1.99% (inactive),–
O=C(O)C1C2CC2CN1C(=O)c1ccc(Cl)cc1Cl (configuration not stated),1.47% (inactive),–
O=C(CSc1nnc2ccc(-c3ccncc3)nn12)N1CCCCC1,-9.62% (inactive),–
CSc1nc(C)nc(C2CC2)c1C#N,-9.62% (inactive),–
Cc1ccc(-n2nc(C)c(/C=N/NC(=O)c3cccs3)c2Cl)cc1,2.29% (inactive),–
CN1CCN(c2nc(Nc3ccc(O)cc3)nc3ccccc23)CC1,3.31% (inactive),–
NS(=O)(=O)c1ccc(CCNC(=O)c2ccc([N+](=O)[O-])cc2[N+](=O)[O-])cc1,8.99% (inactive),–
NC(=O)N1CCc2ccccc21,-0.487% (inactive),–
COC(OC)c1ccnc(SCc2ccccc2Cl)n1,2.6% (inactive),–
O=C(CCCCn1c(=O)[nH]c2ccccc2c1=O)NCc1ccc2c(c1)OCO2,7.65% (inactive),–
CCc1ccc(NC(=O)c2ccc(Cn3cc([N+](=O)[O-])cn3)cc2)cc1,13.5% (inactive),–
C=CCn1c(SCC(=O)/C(C#N)=C(\C)N)nc2sc(C)c(C)c2c1=O,-5.93% (inactive),–
Nc1nonc1C(=O)NCCc1ccccc1,0.527% (inactive),–
CC1(C)CC(=O)CC2(C1)NCC(c1ccccc1Cl)c1c2[nH]c2ccccc12 (configuration not stated),-4.55% (inactive),–

Compound,"activity, negative = inhibition",Potency
COc1cc(OC)cc(-c2nnc(SCC(=O)Nc3ccc(C(=O)O)cc3)s2)c1,-8.2% (inactive),–
COn1c(-c2ccc(Cl)cc2Cl)nc2ncccc21,15.4% (inactive),–
COC(=O)CCCC1=CC2=CC(=O)C(C)(OC(=O)c3cccs3)C(=O)C2=CN1CC(C)C (configuration not stated),-2.57% [at 13.5 µM] (inactive),–
CCOc1ccc(N2C(=O)CN(c3cccc4ccccc34)C2=S)cc1,1.45% (inactive),–
O=C(CO/N=C/c1ccccc1OC(F)F)NC1CCCC1,0.956% (inactive),–
O=C(N/N=C/C=C/c1ccco1)c1cccs1,–,2 µM (active)
CCN(CC)S(=O)(=O)c1ccc(Cl)c(NC(=O)c2ccncc2)c1,–,12.6 µM (active)
O=C(NCCc1c[nH]c2ccccc12)c1cc2ccccc2oc1=O,-9.8% (inactive),–
COc1cc(/C=N/Nc2ccc(C)cc2)cc(Br)c1O,–,25.1 µM (active)
COC(=O)Cc1ccc(NC(=S)NCc2ccccc2)cc1,1.73% (inactive),–
O=C(Nc1cccnc1)c1ccc(Cl)cc1[N+](=O)[O-],3.9% (inactive),–
O=C(NC1CCN(Cc2ccccc2)CC1)c1cc(Br)c(Br)[nH]1,5.04% (inactive),–
CSCCNCc1cn(-c2ccc(F)cc2F)nc1-c1ccccc1C,–,35.5 µM (active)
C=CCC1CCC(=O)N2CCCC12 (configuration not stated),9.92% [at 120 µM] (inactive),–
O=C(COc1ccc(S(=O)(=O)NCCc2ccccc2)cc1)N1CCCC1,-1.53% (inactive),–
Cc1nnc(SCC(=O)N2CCc3ccccc32)n1-c1ccccc1,0.566% (inactive),–
O=C(Nc1ccccc1)N1CCN(C(=O)Nc2ccccc2)CC1,1.94% (inactive),–
O=C(NCC1CCN(Cc2ccccc2Cl)CC1)Nc1cccc(Cl)c1,3.46% (inactive),–
CCCn1c(=O)c2ccccc2n2c(SCC(=O)/C(C#N)=C(\C)N)nnc12,1.09% (inactive),–
COc1ccc(Br)cc1C(=O)NC(=S)Nc1cc(-c2nc3ccccc3[nH]2)ccc1C,–,12.6 µM (active)
COc1ccc(C(=O)NNC(=S)NC(=O)c2ccccc2[N+](=O)[O-])cc1,-8.78% (inactive),–
Cn1cc(CCC(=O)N2CCCC(C(=O)c3ccc(C(C)(C)C)cc3)C2)cn1 (configuration not stated),-17.2% (inactive),–

Compound,"activity, negative = inhibition",Potency
Cn1cc([N+](=O)[O-])c(C(=O)Nc2cnn(Cc3ccc(F)cc3)c2)n1,3.74% (inactive),–
O=C1CN(C(=O)COC(=O)c2cnc(Cl)c(Cl)c2)c2ccccc2N1,–,1.26 µM (active)
CN(C)/C=C1/C(=O)Nc2ccccc21,-4.37% (inactive),–
CCOCCCNC(=S)N1CCC(NC(=O)C2CCCCC2)CC1,6.18% (inactive),–
O=C(Nc1ccccc1N1CCOCC1)c1csc2c1CCCC2,-11.9% (inactive),–
CCn1c(SCC(=O)N/N=C/C=C/c2ccccc2[N+](=O)[O-])nnc1-c1ccccc1,–,7.94 µM (active)
COc1ccccc1OCC(=O)OCn1c(SC)nnc(C)c1=O,-9.76% (inactive),–
COc1ccc(NC(=O)Cn2c(-c3ccc(OC)cc3)cn(-c3ccc(C)cc3)c2=O)cc1,–,15.8 µM (active)
O=C(COc1ccc(Br)cc1F)NC1CCN(Cc2ccccc2)CC1,6.09% (inactive),–
CC1CC(C)CN(C(=O)CSc2nnc(CSc3ncccn3)n2C)C1 (configuration not stated),17.9% (inactive),–
O=C(CSc1ccccc1F)NC1CCS(=O)(=O)C1 (configuration not stated),3.62% (inactive),–
Cc1cnc(NC(=O)CSc2nnc(-c3ccc(Cl)cc3Cl)n2N)s1,–,20 µM (active)
COC(=O)c1ccccc1NC(=O)CSc1nnnn1C,2.76% (inactive),–
CC(C)Oc1ccc(CCc2nnc(SCC(=O)O)n2-c2ccccc2)cc1,-1.79% (inactive),–
CN1CCCN(C(=O)C2CCCCC2)CC1,-8.59% (inactive),–
C/C(N)=C(/C#N)C(=O)COC(=O)C1CCN(C(=O)c2ccc(Cl)cc2)CC1,6.17% (inactive),–
CCNC(=S)NNC(=O)C1CCN(Cc2ccccc2)CC1,7.64% (inactive),–
CC1(C)CC(CC(=O)O)C(=O)O1 (configuration not stated),-1.05% (inactive),–
COc1ccc(C(=O)Nc2ccc3nc(N4CCCCC4)cc(C)c3c2)cc1OC,-13.5% (inactive),–
Cc1nnc(N/N=C/c2ccccn2)[nH]c1=O,14.6% (inactive),–
CCOC(=O)c1c(C)oc2cc(Br)c(OCC(N)=O)cc12,2.21% (inactive),–
CCc1ccc2c(c1)C(c1ccc([N+](=O)[O-])cc1)=NNC(c1ccccc1)=N2,0.978% (inactive),–

Compound,"activity, negative = inhibition",Potency
Cc1ccnc(N2C(=O)c3ccccc3C2Nc2ccc3c(c2)OCCO3)c1 (configuration not stated),-5.58% (inactive),–
COCc1cc(=O)[nH]c(-c2ccc(C(F)(F)F)cc2)n1,0.201% (inactive),–
CCOC(=O)c1cc2c(nc1NC(=S)Nc1ccccc1)CC(C)(CC)OC2 (configuration not stated),–,12.6 µM (active)
COc1ccc(C(=O)CSc2nnc(COc3ccccc3)n2Cc2ccco2)cc1,–,8.91 µM (active)
O=C(COc1ccccc1[N+](=O)[O-])NC1CC1,-0.186% (inactive),–
O=C(O)C1C2C=CC(C2)C1C(=O)N1CCN(CCO)CC1 (configuration not stated),6.75% (inactive),–
CC1=C(C(N)=O)C(c2ccc3c(c2)OCO3)n2nc(-c3cccc(C)c3)nc2N1 (configuration not stated),–,3.55 µM (active)
Cc1c(Cl)c([N+](=O)[O-])nn1CCCC(=O)NC(C)c1ccccc1 (configuration not stated),-5.68% (inactive),–
CC(C)(C)NC(=O)NCc1ccco1,8.98% (inactive),–
OC(COc1ccccc1)Cn1cc(Br)cn1 (configuration not stated),2.81% (inactive),–
COc1ccc(N2CCN(c3ccc([N+](=O)[O-])nc3)CC2)cc1,6.14% (inactive),–
CSc1ccccc1NC(=O)Cc1ccc(Br)cc1,5.36% (inactive),–
CCn1nc(C)c(CN2CCN(Cc3ccc(OC)c(C)c3C)C(CCO)C2)c1C (configuration not stated),-0.693% (inactive),–
O=C(CSc1ccc(-c2ccco2)nn1)NCc1ccc2c(c1)OCO2,–,3.55 µM (active)
Oc1oc(-c2ccccc2Br)nc1/C=N/c1ccccn1,–,11.2 µM (active)
COc1cccc(OC)c1C(=O)NC(=S)Nc1ccc(N2CCOCC2)c(Cl)c1,-9.29% (inactive),–
S=C(NCCCc1cnc[nH]1)NCCCN(Cc1ccc(Cl)c(Cl)c1)c1ccc(Br)cn1,16.4% (inactive),–
O=C(Nc1ccn(Cc2ccccc2)n1)c1n[nH]c([N+](=O)[O-])c1Cl,-1.46% (inactive),–
COc1ccc(NC(=O)CCNS(=O)(=O)c2ccc3c(c2)c(=O)n(C)c(=O)n3C)cc1OC,4.29% (inactive),–
Oc1cccc(C2c3[nH]c4ccccc4c3CCN2Cc2cnn(-c3ccccc3)c2)c1 (configuration not stated),-2.31% (inactive),–
OCC1(Cc2ccccc2C(F)(F)F)CCN(Cc2cccc3cnccc23)CC1,-3.56% (inactive),–
COC(=O)[C@H](C)[C@H]1C[C@]1(C)[C@H](NC(=O)OCc1ccccc1)c1ccccc1,–,inactive and 22.4 µM (active)

Compound,"activity, negative = inhibition",Potency
CC(/C=C/C1(O)C(C)CC(=O)CC1(C)C)OC1OC(CO)C(O)C(O)C1O (configuration not stated),7.29% (inactive),–
COc1ccc(N2C(=O)C(Cc3ccccc3)NC2=S)cc1 (configuration not stated),14.4% (inactive),–
CC(=O)C1=C(C)NC(C)=C(C(C)=O)C1c1cn(-c2ccccc2)nc1-c1cccs1,6.63% (inactive),–
CS(=O)(=O)c1ccc2nc(NC(=O)C3CCCCC3)sc2c1,-3.17% (inactive),–
CS(=O)(=O)N1CCc2cc(C(=O)Nc3ccccc3)ccc21,0.559% (inactive),–
CCC(CC)NC(=O)/C=C/c1cccc([N+](=O)[O-])c1,-3.2% (inactive),–
COc1ccc(C(=O)N(Cc2ccc(N(C)C)cc2)C2CCS(=O)(=O)C2)cc1 (configuration not stated),–,5.62 µM (active)
CCNC(=O)COC(=O)CCNC(=O)c1cccc(C)c1,1.01% (inactive),–
O=C(c1ccc(Cl)cc1)c1cnc(Nc2ccccc2)s1,9.26% (inactive),–
Cc1cc(NC(=O)CN2CCCC(C)C2)n(-c2nc3ccccc3s2)n1 (configuration not stated),0.548% (inactive),–
CC1=C(C(=O)Nc2ccc(Cl)cc2)C(c2ccco2)NC(=O)N1 (configuration not stated),7.11% (inactive),–
Cc1cccc(-n2c(C)cc(/C=N/NC(N)=S)c2C)c1,–,3.16 µM (active)
COc1ccccc1NC(=O)CCSc1nnc(-c2ccc(O)cc2)o1,-7.94% (inactive),–
Cc1ccc(S(=O)(=O)/N=C(\N)c2ccc(F)cc2)cc1,12.1% (inactive),–
CCCn1c(SCC(=O)c2ccc3c(c2)OCCO3)nnc1C(C)C,–,20 µM (active)
O=C(COc1ccccc1)Nc1ccc(N2CCN(C(=O)c3cccs3)CC2)cc1,-11.5% (inactive),–
CCOC(=O)N1CCN(C(=O)CSc2nc(C)nc3c2c(=O)n(C)c(=O)n3C)CC1,1.21% (inactive),–
CCOC(=O)c1c(NC(=O)/C=C/c2ccco2)sc(C)c1C,-9.12% (inactive),–
CN(C)S(=O)(=O)Oc1ccccc1C(=O)Nc1ccccc1Cl,8.77% (inactive),–
